Data from PubChem BioAssay (Tox21).
Records with an inconclusive call do not appear. The source made the active and inactive calls. Unless noted, calls come from the whole dose curve; as a rule, active = well fitted cell-killing curve with a large enough effect in the repeat runs; inconclusive = weak or mixed curves; inactive = no such curve, though single readings can be large or run the other way.

Molecular target: Peroxisome proliferator-activated receptor delta (Homo sapiens) (UniProt Q03181)
Assay: qHTS assay to identify small molecule agonists of the peroxisome proliferator-activated receptor delta (PPARd) signaling pathway (AID 743212; calls by dose curve)
Details: HEK293H PPARd-UAS-bla, beta-lactamase FRET ratio, 17 h; series mostly up to 62.6 µM; activation: at the top concentration
Outline: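 Cells expressing a UAS-driven beta-lactamase reporter (PPARd-bla HEK293H) were given test compounds after a 5 h settle and kept at 37 C. Reporter activity was then measured as FRET fluorescence using LiveBLAzer B/G substrate.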
% is set by controls: 0 for no effect and ±100 for the full control effect.

Chain of Peroxisome proliferator-activated receptor delta (Homo sapiens) (Q03181 whole entry, looked up): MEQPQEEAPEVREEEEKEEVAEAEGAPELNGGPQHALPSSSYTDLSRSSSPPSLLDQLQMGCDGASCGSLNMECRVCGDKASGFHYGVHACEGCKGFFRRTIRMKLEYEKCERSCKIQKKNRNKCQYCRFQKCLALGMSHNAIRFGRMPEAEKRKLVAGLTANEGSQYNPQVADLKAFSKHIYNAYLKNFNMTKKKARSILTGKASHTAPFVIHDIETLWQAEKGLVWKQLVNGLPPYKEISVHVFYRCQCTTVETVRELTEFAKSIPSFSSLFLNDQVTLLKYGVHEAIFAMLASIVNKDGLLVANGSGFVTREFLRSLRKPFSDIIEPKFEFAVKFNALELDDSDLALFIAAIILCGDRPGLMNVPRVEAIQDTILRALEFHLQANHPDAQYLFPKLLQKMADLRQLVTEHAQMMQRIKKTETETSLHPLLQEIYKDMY

Row | SMILES | activation
1 | NNS(=O)(=O)c1ccc(Oc2ccc(S(=O)(=O)NN)cc2)cc1 | -0.698% (inactive)
2 | OCC(CBr)(CBr)CBr | 2.92% (inactive)
3 | NC(Cc1ccc(F)cc1)C(=O)O (stereo not drawn) | 5.3% [at 5.95 µM] (inactive)
4 | O=C1CCCc2ccccc21 | 1.2% [at 81.1 µM] (inactive)
5 | CN1CCC[C@@H]1Cc1c[nH]c2ccc(CCS(=O)(=O)c3ccccc3)cc12 | -2.77% (inactive)
6 | CN1[C@@H]2CC[C@H]1CC(OC(=O)c1c[nH]c3ccccc13)C2 (stereo partly drawn) | 0.81% (inactive)
7 | O=[N+]([O-])c1nccn1CO[C@@H](CO)[C@H](O)CO | 3.03% (inactive)
8 | CNCCC(Oc1ccccc1OC)c1ccccc1 (stereo not drawn) | -4.21% (inactive)
9 | CCCOCCC | -5.92% (inactive)
10 | OC[C@H]1O[C@@H](O[C@H]2[C@H](O)[C@@H](O)[C@H](O)O[C@@H]2CO)[C@H](O)[C@@H](O)[C@H]1O | -0.397% (inactive)
11 | CN(CCCN1c2ccccc2CCc2ccccc21)CC(=O)c1ccc(Cl)cc1 | -3.07% (inactive)
12 | COC(=O)c1ccc2cc(C(=O)OC)ccc2c1 | 7.57% [at 29.1 µM] (inactive)
13 | COC(=O)N[C@H](C(=O)N[C@@H](Cc1ccccc1)[C@@H](O)CN(Cc1ccc(-c2ccccn2)cc1)NC(=O)[C@@H](NC(=O)OC)C(C)(C)C)C(C)(C)C | -5.33% (inactive)
14 | O=C(Cl)c1cccc([N+](=O)[O-])c1 | -0.0735% (inactive)
15 | CC(C)Nc1nc(N)nc(Cl)n1 | -3.4% (inactive)
16 | CC[C@H]1CC[C@H](NCc2cc3c(cc2OC)[C@H]2C[C@H]2C(=O)N3C)[C@H](c2ccccc2)N1 | -7.63% (inactive)
17 | CN1CCN(C2=Nc3cc(F)ccc3Cc3ccccc32)CC1 | -0.156% (inactive)

System: not listed separately
Assay: qHTS assay to identify small molecule antagonists of the peroxisome proliferator-activated receptor delta (PPARd) signaling pathway - cell viability counter screen (AID 743213); note: nearly all actives have a fitted effect of over 50% in size
Details: PPARd-bla HEK293H viability, CellTiter-Glo luminescence, 17 h; series mostly up to 62 µM; viability change, negative = cytotoxic: at the top concentration
Outline: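 HEK293H PPARd UAS-bla cells, 5 h pre-incubation, compound + L165041 300 nM final, 17 h 37 C; B/G FRET substrate 2 h RT; then CellTiter-Glo 30 min RT, luminescence.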

Row | SMILES | viability change, negative = cytotoxic
18 | NNS(=O)(=O)c1ccc(Oc2ccc(S(=O)(=O)NN)cc2)cc1 | 8.49% (inactive)
19 | CC1=C(CC(=O)O)c2cc(F)ccc2/C1=C\c1ccc(S(C)(=O)=O)cc1 | 16% (inactive)
20 | NC(Cc1ccc(F)cc1)C(=O)O (stereo not drawn) | 5.29% [at 6.26 µM] (inactive)
21 | O=c1oc2c(O)c(O)cc3c(=O)oc4c(O)c(O)cc1c4c23 | 21.2% [at 28.9 µM] (inactive)
22 | O=C1CCCc2ccccc21 | -1.37% [at 80.4 µM] (inactive)
23 | CCOc1ccccc1N | 11.5% (inactive)
24 | O=c1[nH]c(=O)n([C@H]2C[C@H](O)[C@@H](CO)O2)cc1C(F)(F)F | 19.4% (inactive)
25 | CN1CCC[C@@H]1Cc1c[nH]c2ccc(CCS(=O)(=O)c3ccccc3)cc12 | -1.85% (inactive)
26 | CN1[C@@H]2CC[C@H]1CC(OC(=O)c1c[nH]c3ccccc13)C2 (stereo partly drawn) | -15.7% (inactive)
27 | Nc1ccc(Oc2ccc(N)c(N)c2)cc1 | -16.8% (inactive)
28 | O=[N+]([O-])c1nccn1CO[C@@H](CO)[C@H](O)CO | -0.426% (inactive)
29 | CNCCC(Oc1ccccc1OC)c1ccccc1 (stereo not drawn) | 0.933% (inactive)
30 | OCc1ccccc1O | 20.5% (inactive)
31 | CCCOCCC | 22.8% (inactive)
32 | NC(=O)Cc1cccc(C(=O)c2ccccc2)c1N | 17.6% (inactive)
33 | Cc1cc(S(=O)(=O)O)c(N)cc1Cl | 0.385% [at 80.4 µM] (inactive)
34 | OC[C@H]1O[C@@H](O[C@H]2[C@H](O)[C@@H](O)[C@H](O)O[C@@H]2CO)[C@H](O)[C@@H](O)[C@H]1O | 3.51% (inactive)
35 | CN(CCCN1c2ccccc2CCc2ccccc21)CC(=O)c1ccc(Cl)cc1 | -19% (inactive)
36 | CC1=C2[C@H](/C=C(\C)C(=O)O)CC[C@@H](C)[C@H]2CC1 | -24.6% [at 80.4 µM] (inactive)
37 | CC1(O)CSC(C)(O)CS1 (stereo not drawn) | -6.17% (inactive)
38 | CCCCNC(=S)NCCCC | -18.6% (inactive)
39 | COC(=O)N[C@H](C(=O)N[C@@H](Cc1ccccc1)[C@@H](O)CN(Cc1ccc(-c2ccccn2)cc1)NC(=O)[C@@H](NC(=O)OC)C(C)(C)C)C(C)(C)C | 7.65% (inactive)
40 | Cn1cnc2c(F)c(Nc3ccc(Br)cc3Cl)c(C(=O)NOCCO)cc21 | 8.86% (inactive)
41 | O=C(Cl)c1cccc([N+](=O)[O-])c1 | -1.81% (inactive)
42 | CC(C)Nc1nc(N)nc(Cl)n1 | 7.12% (inactive)
43 | O=C(O[C@@H](C(=O)O)[C@@H](OC(=O)c1ccccc1)C(=O)O)c1ccccc1 | 1.25% [at 80.4 µM] (inactive)
44 | NC1=NCC2c3ccccc3Cc3ccccc3N12 (stereo not drawn) | -9.41% (inactive)
45 | CC1=NN(c2cc(Cl)c(S(=O)(=O)O)cc2Cl)C(=O)C1N=Nc1ccc(S(=O)(=O)O)cc1 (stereo not drawn) | -0.0462% (inactive)
46 | CCOC(=O)COc1ccc2c(c1)CC(NCC(O)c1cccc(Cl)c1)CC2 (stereo not drawn) | -27% (inactive)
47 | CN1CCN(C2=Nc3cc(F)ccc3Cc3ccccc32)CC1 | -25.1% (inactive)

Molecular target: Peroxisome proliferator-activated receptor delta (Homo sapiens) (UniProt Q03181)
Assay: qHTS assay to identify small molecule antagonists of the peroxisome proliferator-activated receptor delta (PPARd) signaling pathway (AID 743215; active = well fitted inhibition curve with a large enough effect in the signal ratio in the repeat runs, not every such curve was filed as active; the % refers to the signal ratio;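 note: cells stimulated with agonist L165041 at 300 nM final during compound exposure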)
Details: HEK293H PPARd-UAS-bla, beta-lactamase FRET ratio, antagonist, 17 h; series mostly up to 62 µM; ratio activity, negative = inhibition: at the top concentration
Outline: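 Fluorescence from cleaved LiveBLAzer B/G FRET substrate (2 h, room temperature) reports PPARd-driven beta-lactamase in HEK293H UAS-bla cells. Cells had been treated 17 h at 37 C with compound plus 300 nM final L165041.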

Row | SMILES | ratio activity, negative = inhibition
48 | NNS(=O)(=O)c1ccc(Oc2ccc(S(=O)(=O)NN)cc2)cc1 | 12% (inactive)
49 | CC(C)=CCCC(C)CCOC=O (stereo not drawn) | -27.9% (inactive)
50 | NC(Cc1ccc(F)cc1)C(=O)O (stereo not drawn) | 5.05% [at 6.26 µM] (inactive)
51 | O=C1CCCc2ccccc21 | 3.24% [at 80.4 µM] (inactive)
52 | O=c1[nH]c(=O)n([C@H]2C[C@H](O)[C@@H](CO)O2)cc1C(F)(F)F | 9.65% (inactive)
53 | Nc1ccc(Oc2ccc(N)c(N)c2)cc1 | 0.514% (inactive)
54 | O=[N+]([O-])c1nccn1CO[C@@H](CO)[C@H](O)CO | 5.75% (inactive)
55 | CNCCC(Oc1ccccc1OC)c1ccccc1 (stereo not drawn) | 2.73% (inactive)
56 | Cc1cc(S(=O)(=O)O)c(N)cc1Cl | -0.446% [at 80.4 µM] (inactive)
57 | COC(=O)N[C@H](C(=O)N[C@@H](Cc1ccccc1)[C@@H](O)CN(Cc1ccc(-c2ccccn2)cc1)NC(=O)[C@@H](NC(=O)OC)C(C)(C)C)C(C)(C)C | 0.826% (inactive)
58 | Cn1cnc2c(F)c(Nc3ccc(Br)cc3Cl)c(C(=O)NOCCO)cc21 | 8.39% (inactive)
59 | O=C(Cl)c1cccc([N+](=O)[O-])c1 | -4.9% (inactive)
60 | CC(C)Nc1nc(N)nc(Cl)n1 | 0.116% (inactive)
61 | O=C(O[C@@H](C(=O)O)[C@@H](OC(=O)c1ccccc1)C(=O)O)c1ccccc1 | 10.9% [at 80.4 µM] (inactive)
62 | CCOC(=O)COc1ccc2c(c1)CC(NCC(O)c1cccc(Cl)c1)CC2 (stereo not drawn) | -18.1% (inactive)
63 | CN1CCN(C2=Nc3cc(F)ccc3Cc3ccccc32)CC1 | -20.6% (inactive)
